# Results filed as inconclusive are left out. Active and inactive are the calls of the source. Calls follow the shape of the dose curve; as a rule, active = well fitted curve in the direction sought with a large enough effect; inconclusive = small, poorly fitted or top-dose-only effect, or another doubt; inactive = no such curve, though single readings can be large or run the other way.
# Assay: qHTS for Inhibitors of Bloom's syndrome helicase (BLM): Thiazole Orange DNA Binding Counterscreen for SAR.
# From the text: Human RecQ DNA helicases participate in maintenance of genome stability and DNA repair. While other types of helicases have been explored as targets for drug development, members of the RecQ family have remained less well characterized. Mutations of the Bloom helicase gene have been associated with the rare human genetic disease called Bloom syndrome. […] Moreover, identified inhibitors can be used in cells and animal models to examine the consequences of inhibition on the survival of cancer cells where it has been shown that BLM plays an important role.
# A fluorescence-based, biochemical assay in 1536 well format was developed to evaluate inhibition of BLM DNA unwinding activity. This assay was used to screen the MLPCN library. The resulting compounds were subjected to orthogonal and secondary biochemical assays to triage the initial hits, to classify compounds based on mode of action and to derive structure activity relationships (SARs) of candidate effectors. The Thiazole Orange (ThO) DNA binding (TO-binding) is used to eliminate inhibitors that operate via nonspecific DNA binding. […]
# Compounds were added to a 4 uL mixture of 50 nM DNA and 100 nM ThO via pintool transfer. The fluorescence signal (excitation 480 nm, emission 530 nm) was measured after 15 min incubation at room temperature using the ViewLux CCD imager.
row,SMILES,outcome
1,N#Cc1ccc(NC(=O)Nc2nnc(-c3ccncc3)s2)cc1C(F)(F)F,inactive
2,N#Cc1ccc(NC(=O)Nc2nnc(-c3ccncc3)s2)cc1Cl,inactive
